Molecules are shown by their SMILES. Calls of active or inactive are those of the source.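 Rule for the calls: active = viability loss from added drug above about 55%, and viability with drug at most 40%, in both replicates (limit read from the data, passing the limit was not always enough); inconclusive = both conditions met in only one replicate; inactive = neither replicate meets both conditions.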

By viability is commonly meant a read-out of living cells in per cent, often relative to untreated cells.

The nature of one assay: MRP1 drug-resistance reversers in H69AR cells – cell-based, doxorubicin co-treatment, pilot screen (AID 601). Conditions: H69AR cells + 2 uM doxorubicin, CellTiter-Glo, 72 h; at 10 µM; stronger effect = higher value. (In general: In ATP-based viability assays light output follows the ATP content of the culture.)
With `CC1=C(C(=O)OCCOC(C)C)C(c2cc3c(cc2Br)OCO3)C2=C(CCCC2=O)N1` (stereo not given), the differential viability (reversal) was 1.89% (inactive).
The same measure, in the same setting: next, `O=C(NCC(c1cccnc1)N1CCN(c2ccccc2)CC1)c1ccc2c(c1)OCO2` (stereo not given): -7.41% (inactive); `CCOC(=O)C(NC(C)=O)(NS(=O)(=O)c1ccccc1)C(F)(F)F` (stereo not given): 5.89% (inactive); `CC(C)(C)Nc1nc(NC(C)(C)C)nc(-n2ccnc2)n1`: 1.06% (inactive).
Still for that read-out and setting: next, `Cc1nc2c3cnn(-c4ccccc4)c3ncn2n1`: 14.2% (inactive).
Same read-out and setting: next, `CCOC(=O)C1CCN(c2c(Nc3ccc4c(c3)OCCO4)c(=O)c2=O)CC1`: -0.805% (inactive).
Turning to `Cc1ccc(SCc2[nH]nc3c2C(c2ccc(C)o2)C(C#N)=C(N)O3)cc1` (stereo not given), the differential viability (reversal) is -5.55% (inactive).
Still for that read-out and setting: next, `CCOC(=O)N1CCN(C(=O)CCc2ccc(S(=O)(=O)NCCc3ccccc3)cc2)CC1`: 17.6% (inactive); `O=C(CSc1nnnn1-c1ccc(Cl)cc1)NC(=O)Nc1ccc2c(c1)OCCO2`: 0.67% (inactive); `CCCCn1c(CN2CCN(c3cccc(Cl)c3)CC2)nc2c1c(=O)n(C)c(=O)n2C`: 50.2% (inactive).
Take `COc1ccc(Cn2c(CCCO)nc3ccccc32)cc1OC`: the differential viability (reversal) was 14.2% (inactive).
`CC1(C)NC(=O)N(CC(O)CN(Cc2ccccc2)Cc2ccccc2)C1=O` (stereo not given): the differential viability (reversal) was 13.7% (inactive).
Turning to `Cc1cc(C)n(C(=O)CNC(=O)C2COc3ccccc3O2)n1` (stereo not given), the differential viability (reversal) was 3.57% (inactive).
Still for that read-out and setting: the value for `CCOC(=O)c1ccc2[nH]c(C)c(CN3CCN(C)CC3)c(=O)c2c1` was -0.335% (inactive); that for `Cc1cc(=O)n(C)c(=O)n1CCCNc1ccccc1` was 11.4% (inactive).
As to `S=c1[nH]nc(-c2cccc(Br)c2)o1`, the differential viability (reversal) is 3.51% (inactive).
Turning to `Cc1ccc(S(=O)(=O)N2CCN(CCO)CC2)cc1-c1nnc2c3ccccc3c(C)nn12`, the differential viability (reversal) was 2.01% (inactive).
Still for that read-out and setting: next, `CC1=C(C(=O)Nc2ccccc2)C(c2ccco2)C(C#N)=C(SCC(=O)Nc2cccc(C)c2C)N1` (stereo not given): -10.1% (inactive).
`CCOC(=O)c1cc(CC)sc1NC(=O)CCC(=O)O`: the differential viability (reversal) is 2.2% (inactive).
In the case of `O=C(NCC(c1cccnc1)N1CCOCC1)c1cccs1` (stereo not given), the differential viability (reversal) is -0.595% (inactive).
Same read-out and setting: the value for `O=c1cc(-c2ccccc2)[nH]c2nc3ccccc3n12` was -49.3% (inactive); that for `O=C(c1ccccc1-c1ccccc1)N1CCN(c2ccccn2)CC1` was -57.7% (inactive).
Same read-out and setting: next, `CCc1ccccc1NC(=O)CSc1nc2n[nH]c(C)c2c(=N)n1-c1ccc(OC)cc1`: -2.23% (inactive); `Cc1cccc(C)c1NC(=O)CC(NCc1ccco1)C(=O)O` (stereo not given): 13.5% (inactive).
Still for that read-out and setting: next, `Cc1noc(NS(=O)(=O)c2ccc(N3C(=O)c4ccccc4C3=O)cc2)c1C`: 0.49% (inactive).
Turning to `O=C(NC(C(=O)c1ccccc1)n1ccc(=O)[nH]c1=O)c1ccccc1` (stereo not given), the differential viability (reversal) is 6.79% (inactive).
For the compound `CCc1nnc(NC(=O)NCN2C(=O)C3C4C=CC(C4)C3C2=O)s1` (stereo not given), the differential viability (reversal) is 1.7% (inactive).
As for `Cc1cc(C)c(C)c(S(=O)(=O)Nc2ccc(O)cc2)c1C`, the differential viability (reversal) was 14.1% (inactive).
For `COc1cccc(C(c2nnnn2CCc2ccccc2)N2CCN(c3ccccc3)CC2)c1OC` (stereo not given), the differential viability (reversal) was -7.96% (inactive).
As to `O=C(CSc1nc(-c2ccccc2)cs1)NCc1ccco1`, the differential viability (reversal) is 1.79% (inactive).
The same measure, in the same setting: the value for `Cc1cccc2cc(CN(CCCO)C(=O)Nc3ccc(Cl)cc3)c(=O)[nH]c12` was 5.85% (inactive); that for `O=C(O)c1oc2ccccc2c1-n1cccc1` was -0.995% (inactive); that for `O=C1CCc2cc(S(=O)(=O)N3CCC(C(=O)Nc4nccs4)CC3)ccc2N1` was 4.98% (inactive).
As to `CC(=O)N1C(=O)C2(C(C#N)=C(N)Oc3cc(C)oc(=O)c32)c2ccccc21` (stereo not given), the differential viability (reversal) was 7.52% (inactive).
With `CCOc1ccc(C(=O)N2CCN(c3ccccc3)CC2)cc1OCC`, the differential viability (reversal) was -14.8% (inactive).
Still for that read-out and setting: the value for `O=C(Cn1cnc2c(nnn2Cc2ccccc2)c1=O)c1ccc(Cl)cc1` was 8.5% (inactive).
The same measure, in the same setting: next, `CCCNS(=O)(=O)c1ccc(OCC(=O)NCc2ccc3c(c2)OCO3)cc1`: 4.96% (inactive); `COCCN(C(=O)CCC(=O)Nc1ccccn1)C(C(=O)NC1CCCC1)c1ccc(OC)cc1` (stereo not given): 14.3% (inactive).
The same measure, in the same setting: the value for `Cn1c(=O)n(CC(=O)OCc2ccccc2)c(=O)c2c1nc1n2CCCN1C1CCCCC1` was 32.8% (inactive); that for `CCOc1ccc(-c2nnn(CCC(=O)O)n2)cc1OC` was 12.1% (inactive).

The same assay, now with this note: H69AR cells + 2 uM doxorubicin, CellTiter-Glo, 72 h; measured here: viability with 2 uM doxorubicin; at 10 µM; stronger effect = lower value.
`CC1=C(C(=O)OCCOC(C)C)C(c2cc3c(cc2Br)OCO3)C2=C(CCCC2=O)N1` (stereo not given): the viability came out at 78.9%.
The same measure, in the same setting: next, `O=C(NCC(c1cccnc1)N1CCN(c2ccccc2)CC1)c1ccc2c(c1)OCO2` (stereo not given): 98.2%; `CCOC(=O)C(NC(C)=O)(NS(=O)(=O)c1ccccc1)C(F)(F)F` (stereo not given): 94.2%.
For the compound `CC(C)(C)Nc1nc(NC(C)(C)C)nc(-n2ccnc2)n1`, the viability worked out at 87.6%.
The same measure, in the same setting: next, `Cc1nc2c3cnn(-c4ccccc4)c3ncn2n1`: 82.5%; `CCOC(=O)C1CCN(c2c(Nc3ccc4c(c3)OCCO4)c(=O)c2=O)CC1`: 89.2%; `Cc1ccc(SCc2[nH]nc3c2C(c2ccc(C)o2)C(C#N)=C(N)O3)cc1` (stereo not given): 82.4%.
For `CCOC(=O)N1CCN(C(=O)CCc2ccc(S(=O)(=O)NCCc3ccccc3)cc2)CC1`, the viability came out at 83.1%.
For `O=C(CSc1nnnn1-c1ccc(Cl)cc1)NC(=O)Nc1ccc2c(c1)OCCO2`, the viability was 74.8%.
For the compound `CCCCn1c(CN2CCN(c3cccc(Cl)c3)CC2)nc2c1c(=O)n(C)c(=O)n2C`, the viability was 24.5%.
As to `COc1ccc(Cn2c(CCCO)nc3ccccc32)cc1OC`, the viability is 88%.
The same measure, in the same setting: the value for `CC1(C)NC(=O)N(CC(O)CN(Cc2ccccc2)Cc2ccccc2)C1=O` (stereo not given) was 78.9%.
For the compound `Cc1cc(C)n(C(=O)CNC(=O)C2COc3ccccc3O2)n1` (stereo not given), the viability was determined as 93.5%.
Turning to `CCOC(=O)c1ccc2[nH]c(C)c(CN3CCN(C)CC3)c(=O)c2c1`, the viability was 91.8%.
Regarding `Cc1cc(=O)n(C)c(=O)n1CCCNc1ccccc1`, the viability stood at 88.5%.
Take `S=c1[nH]nc(-c2cccc(Br)c2)o1`: the viability is 92.6%.
Still for that read-out and setting: next, `Cc1ccc(S(=O)(=O)N2CCN(CCO)CC2)cc1-c1nnc2c3ccccc3c(C)nn12`: 94.2%; `CC1=C(C(=O)Nc2ccccc2)C(c2ccco2)C(C#N)=C(SCC(=O)Nc2cccc(C)c2C)N1` (stereo not given): 57.6%; `CCOC(=O)c1cc(CC)sc1NC(=O)CCC(=O)O`: 91.6%.
`O=C(NCC(c1cccnc1)N1CCOCC1)c1cccs1` (stereo not given): the viability was determined as 93.1%.
On the same count and under the same terms, the value for `O=c1cc(-c2ccccc2)[nH]c2nc3ccccc3n12` was 58.8%.
Still for that read-out and setting: next, `O=C(c1ccccc1-c1ccccc1)N1CCN(c2ccccn2)CC1`: 73.7%; `CCc1ccccc1NC(=O)CSc1nc2n[nH]c(C)c2c(=N)n1-c1ccc(OC)cc1`: 82.3%.
Same read-out and setting: next, `Cc1cccc(C)c1NC(=O)CC(NCc1ccco1)C(=O)O` (stereo not given): 95.8%; `Cc1noc(NS(=O)(=O)c2ccc(N3C(=O)c4ccccc4C3=O)cc2)c1C`: 106%; `O=C(NC(C(=O)c1ccccc1)n1ccc(=O)[nH]c1=O)c1ccccc1` (stereo not given): 84.4%.
Consider `CCc1nnc(NC(=O)NCN2C(=O)C3C4C=CC(C4)C3C2=O)s1` (stereo not given), for which the viability was determined as 93.8%.
For `Cc1cc(C)c(C)c(S(=O)(=O)Nc2ccc(O)cc2)c1C`, the viability was 82.7%.
For the compound `COc1cccc(C(c2nnnn2CCc2ccccc2)N2CCN(c3ccccc3)CC2)c1OC` (stereo not given), the viability was 91%.
As for `O=C(CSc1nc(-c2ccccc2)cs1)NCc1ccco1`, the viability turned out to be 93%.
As for `Cc1cccc2cc(CN(CCCO)C(=O)Nc3ccc(Cl)cc3)c(=O)[nH]c12`, the viability amounted to 71.2%.
Still for that read-out and setting: the value for `O=C(O)c1oc2ccccc2c1-n1cccc1` was 97.8%; that for `O=C1CCc2cc(S(=O)(=O)N3CCC(C(=O)Nc4nccs4)CC3)ccc2N1` was 80.3%; that for `CC(=O)N1C(=O)C2(C(C#N)=C(N)Oc3cc(C)oc(=O)c32)c2ccccc21` (stereo not given) was 80.6%.
For `CCOc1ccc(C(=O)N2CCN(c3ccccc3)CC2)cc1OCC`, the viability was found to be 98.3%.
Take `O=C(Cn1cnc2c(nnn2Cc2ccccc2)c1=O)c1ccc(Cl)cc1`: the viability is 88.6%.
Same read-out and setting: the value for `CCCNS(=O)(=O)c1ccc(OCC(=O)NCc2ccc3c(c2)OCO3)cc1` was 89.1%; that for `COCCN(C(=O)CCC(=O)Nc1ccccn1)C(C(=O)NC1CCCC1)c1ccc(OC)cc1` (stereo not given) was 96.3%.
The same measure, in the same setting: the value for `Cn1c(=O)n(CC(=O)OCc2ccccc2)c(=O)c2c1nc1n2CCCN1C1CCCCC1` was 45.9%; that for `CCOc1ccc(-c2nnn(CCC(=O)O)n2)cc1OC` was 89.8%.
